This is one part of a sample in which hits are shown more often than they occur.
Dicer processing: inhibitors of Dicer pre-microRNA processing, primary screen, biochemical, cat-ELCCA, chemiluminescence; Endoribonuclease Dicer (Homo sapiens), Q9UPY3; cat-ELCCA pre-miR-21 Dicer processing; active compounds read high; z-score at 25 µM; hit rate 6% among 47,000; in the data active means z-score above about 3, passing the limit was not always enough;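 further: higher signal means more uncleaved substrate so more Dicer inhibition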
Hits are given with their value; . = inactive.

SMILES	Dicer processing
COC(=O)C1SC/C(=N\O)C1C(=O)OC (centres undefined)	.
C/S(=N/S(=O)(=O)c1ccccc1Cl)c1ccc(OC(=O)c2ccc(Cl)cc2)cc1 (centres undefined)	.
COc1ccc(C2N3CC4(C)CN2CC(C)(C3)C4)cc1OC (centres undefined)	.
O=C(Nc1ccc(F)cc1)c1cc2ccccc2o1	.
O=C1N(c2ccc(C(F)(F)F)cc2)C(=Nc2ccc(C(F)(F)F)cc2)SC12CC2	.
COc1ccc(CCN2C(=O)c3cccc4c(Sc5ccccn5)ccc(c34)C2=O)cc1OC	.
CCOC(=O)c1ccc(N=C(N)SCc2ccccc2)cc1	.
Cc1c(C(=O)O)ccc2c1NC(c1ccc(C(C)C)cc1)C1CC=CC21 (centres undefined)	3.4
Cc1ccc2ncnc(Nc3ccc(Cl)cc3)c2c1	.
CN(C)CC1(CC(OC(=O)c2ccc([N+](=O)[O-])cc2)c2cccc(F)c2)CCCCC1 (centres undefined)	.
CCOc1cc(-n2c(C)ccc2C)c(OCC)cc1N1CCOCC1	.
COc1cccc(CN2CCN(Cc3ccccc3Br)CC2)c1OC	.
COc1cc(-n2c(SCC(=O)c3ccccc3)nc3ccccc3c2=O)c(OC)cc1Cl	.
O=C(Oc1ccccc1)OC1CCS(=O)(=O)C1 (centres undefined)	4
C=CCOc1c(Cl)cc(C2C(C(=O)OC)=C(C)NC3=C2C(=O)c2ccccc23)cc1OC (centres undefined)	.
C=CCOc1ccc(/C(O)=C2/C(=O)C(=O)N(CC3CCCO3)C23C(=O)N(C)c2ccccc23)cc1C (centres undefined)	5.2
CCOC(=O)/C(C#N)=C/c1ccc(-c2ccccc2)cc1	.
O=C1COc2ccccc2N1Cc1ccccc1	.
CC(C)CCn1c(SCC(N)=O)nc2c1c(=O)[nH]c(=O)n2C	.
CCOC(=O)NNC(=S)Nc1ccccc1	.
O=C1SC(Nc2cccc(Cl)c2)C(=O)N1c1ccccc1 (centres undefined)	.
CCOC(=O)c1sc(S(C)(=O)=O)c2c1CCCC2O (centres undefined)	.
Cc1ccc(S(=O)(=O)NC2=NCN(Cc3cccnc3)CN2)cc1	4.5
FC(F)(F)c1cc(Cl)c2nsnc2c1	4.5
Cc1ccc(-n2[nH]c(C)c(C=Nc3ccc(Cl)cc3)c2=O)cc1	.
SMILES	Dicer processing
CN(C)c1cc(C(F)(F)F)cnc1C#N	.
CCOC(=O)c1c(OC)cccc1OC	.
CCOCCOC(=O)C1=C(C)NC2=C(C(=O)CC(c3cccs3)C2)C1c1ccc(C)s1 (centres undefined)	.
CN(C)S(=O)(=O)N(CC(=O)NCCC1=CCCCC1)c1ccccc1	.
Cc1cc(NC(=O)c2nccnc2C(=O)O)n(C)n1	.
Cc1ccc(-c2cn3c4ccccc4nc3n2CCN2CCOCC2)cc1	.
N#Cc1c(-c2ccccc2)c(-c2ccccc2)nn(CC(=O)N/N=C/c2cccs2)c1=O	.
CCn1c(NCc2ccncc2)nc2ccccc21	.
FC(F)(F)c1cccc(-c2ccnc3cc(-c4nc(-c5ccc(Cl)cc5)cs4)nn23)c1	.
O=C(c1cc2n(n1)C(C(F)(F)F)CC(c1ccccc1)N2)N1CCOCC1 (centres undefined)	3.6
CN(C)c1c(F)cc(C(=O)Nc2cc(C(F)(F)F)cc(C(F)(F)F)c2)cc1F	.
COc1ccc(C2C=C(c3ccc(Cl)cc3)NC(=O)C2C#N)cc1 (centres undefined)	4.4
N/C(=N\OC(=O)c1csnn1)c1ccc(Cl)cc1	.
O=C(COC(=O)c1cc(Cl)ccc1O)c1ccc(-c2ccccc2)cc1	6.1
CCOC(=O)Cn1c(-c2cccnc2)nc(-c2ccccc2)c1-c1ccccc1	.
COCCN1C2=C(C(=O)CC(C)(C)C2)C(c2cc(Cl)c(O)c(OC)c2)C2=C1CC(C)(C)CC2=O	.
O=C(CC(Sc1ccc(Cl)cc1)c1ccc(Cl)cc1)c1ccccc1 (centres undefined)	.
Cc1cc(-n2c(=S)[nH]c3sc(C)c(C)c3c2=O)n(-c2ccccc2)n1	3.2
CN(C)C(=O)N1CCN(S(=O)(=O)c2ccc(Cl)cc2)CC1	.
Cn1cccc1CNCCc1ccc(S(N)(=O)=O)cc1	.
CC(=O)Nc1ccc([N+](=O)[O-])c(C(=O)O)c1	.
N#CC1=C2N=C(N)c3ccccc3N2C2=C(C(=O)CC(c3ccccc3)C2)C1c1ccc2c(c1)OCO2 (centres undefined)	3.4
O=C(Nc1cccnc1)c1cc2nc(-c3ccc(Cl)cc3)cc(C(F)(F)F)n2n1	.
CC(=O)NNc1ccc(C(F)(F)F)cn1	.
CSc1sc(-c2ccn(C(C)=O)n2)c2c1C(=O)CC(C)(C)C2	.
SMILES	Dicer processing
CC(=O)c1ccc(Br)s1	.
CN1CCc2c(sc3c2C(=O)NC(/C=C\c2ccccc2)N3)C1 (centres undefined)	.
CCOc1ccc2c(=O)c(Oc3ccccc3Cl)coc2c1	.
O=C1c2oc3ccccc3c(=O)c2C(c2cccc(O)c2)N1Cc1ccc2c(c1)OCO2 (centres undefined)	.
COc1ccc(S(=O)(=O)Nc2c(C)cc(O)cc2C)cc1	5.2
CC1(C)Cc2c(c(N3CCOCC3)nc3sc(C(=O)c4ccccc4)c(N)c23)CS1	.
Cc1cc(C)c2c(N)c(C(=O)c3ccc(-c4ccccc4)cc3)sc2n1	.
CC(C)n1c(CCC(=O)O)ccc1-c1ccc(Cl)cc1	.
COc1ccc(NC(=O)c2cc3n(n2)C(C(F)(F)F)CC(c2ccco2)N3)cc1 (centres undefined)	.
COc1cc2ncnc(NCCCn3ccnc3)c2cc1OC	.
N#Cc1ccc(CSC2=NCN(Cc3ccccc3)CN2)cc1	.
CC(C)(C)c1cc(NC(=O)Nc2ccc(Cl)cc2Cl)no1	.
COc1ccccc1-n1cnc2cc(NCc3ccco3)ccc21	6.5
Cc1cc(C)c2c(n1)sc1c(Sc3nccn3C)ncnc12	.
Cc1nn2c3c(cnc2c1-c1ccccc1)C(=O)CC(/C=C/c1ccccc1)C3 (centres undefined)	.
CCCS(=O)(=O)C/C(N)=N/OS(=O)(=O)c1ccc(F)cc1F	.
Cc1ccc(S(=O)(=O)NC(=O)NCC(OC(=O)NS(=O)(=O)c2ccc(C)cc2)c2ccccc2)cc1 (centres undefined)	.
Oc1ccc(Br)cc1CN1CCN(Cc2ccc3c(c2)OCO3)CC1	.
COc1cc2nc(NC(C)=O)sc(=O)c2cc1OC	3.6
Nc1nc(SCCCC(=O)NCCO)nc2sc3c(c12)CCCC3	5.5
CCn1c(SCCOc2ccc(OC)cc2)nc2ccccc21	.
Cc1ccc(-c2nc(-c3ccccn3)no2)c(Cl)c1	.
Cc1nc(N)sc1-c1csc(Nc2ccc(Br)cc2)n1	.
CCOc1ccc(-n2nc3cc(C)c(N)cc3n2)cc1	4.6
OC(C#CCN1CCOCC1)(c1ccccc1)c1cccc(F)c1 (centres undefined)	.
SMILES	Dicer processing
NC(=S)N/N=C\Cc1nnnn1-c1ccccc1	.
COC(=O)c1ccc(C2Nc3ccc(C)cc3-c3cc(C)nn32)cc1 (centres undefined)	.
Clc1ccccc1CSc1cc(-c2ccccc2)nc2ncnn12	.
O=C(Nc1ccc(OCc2ccccc2)cc1)Nc1ccc2ccccc2n1	.
CCOc1ccc2ccccc2c1/C=C1\N=C(SCC)SC1=O	.
COC(=O)C1=C(C)NC2=C(C(=O)CC(c3ccc(Cl)cc3)C2)C1c1ccccc1Cl (centres undefined)	3.4
O=C(NCC(c1ccccc1)c1c[nH]c2ccccc12)C(F)(F)F (centres undefined)	.
c1cc(-c2nc3ccccc3[nH]2)nc(-c2nc3ccccc3[nH]2)c1	.
Cn1c(-c2cc(Br)cs2)nc(=O)c2ccccc21	.
COc1ccccc1C1CC(=O)c2c(ccc3ccccc23)N1 (centres undefined)	.
O=S(=O)(c1ccc2ccccc2c1)N1CC=C(c2ccccc2)CC1	.
CN(C)/C=N/c1nnc(Sc2ncccc2[N+](=O)[O-])s1	.
Cc1ccc(N2C(=O)c3oc4ccccc4c(=O)c3C2c2ccc(F)cc2)nc1 (centres undefined)	.

Assay outcomes deposited in PubChem BioAssay by Center for Chemical Genomics, University of Michigan.
